Screening results (PubChem)
Hits are enriched below; roughly 3.1% of the tested compounds scored in any of these assays.
TROY signal inh – inhibitors of TROY-dependent NF-kB signaling; Q293 LMP1-TROYcd NF-kB luciferase reporter, 4 h; 0.98% of 360,000 active; AID 1347056; inhibition, % at 10 µM;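 active means compounds whose plate-normalised and pattern-corrected inhibition of the luciferase reporter signal at the single screening dose is 50% or more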
LGR2 inh – inhibitors of bursicon-induced Drosophila LGR2 receptor cAMP signaling; HEK293 LGR2, CRE-luciferase, bursicon-stimulated, 4 h; inhibition, % at 9.99 µM; 0.35% of 380,000 active;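 active means drop in luminescence signal, shown as inhibition above about 50% in the replicate tests, limit read from the data, passing the limit was not always enough; inconclusive means probably only some replicates passing the limit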;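 further: agonist challenge used bursicon conditioned medium at about half maximal strength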
PAX8 reporter – PAX8 transcriptional activity inhibition; RMG-I TPO-luciferase reporter, SteadyGlo, 24 h; inhibition, % at 12.6 µM; 1.2% of 360,000 active; AID 652154;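 active means mean replicate inhibition at least 60% with every replicate also reaching 60%; inconclusive means only one of the two criteria is met; inactive means mean below 60% and not all replicates reaching 60%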;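 further: luciferase light reporting Pax8 driven TPO promoter activity; plate controls were median of neutral control wells for no effect and mitoxantrone controls for full effect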
EWS-Fli inh – blocks EWS/Fli oncoprotein-driven transcription; A673 NR0B1-luciferase reporter, viability-normalised; 0.67% of 350,000 active; inhibition, % at 12.6 µM;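 active means mean inhibition of at least 50% after viability correction, with every replicate also passing that limit; inconclusive means mean reaches 50% but only one of two replicates passes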;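 further: firefly luciferase signal divided by Alamar Blue viability fluorescence both relative to DMSO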
LMP1 NFkB inh – inhibitors of Epstein-Barr LMP1-induced NF-kappaB reporter; LMP1-induced NF-kappaB luciferase reporter cells, luminescence; inhibition, % at 12.5 µM; 0.69% of 350,000 active; in the data active means inhibition above about 41%; inconclusive means no clear call, values can overlap the other calls;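 further: 0% = neutral control wells and 100% = reference inhibitor control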
TWEAK-Fn14 inh – TWEAK-Fn14 signaling inhibition | inhibition, % at 10 µM | TWEAK-stimulated Fn14 reporter cells, luciferase luminescence, 8 h | 2% of 360,000 active; in the data active means inhibition above about 50%
Starred values were filed as active, the others as inactive; u = inconclusive; x = no result given.

SMILES	TROY signal inh	LGR2 inh	PAX8 reporter	EWS-Fli inh	LMP1 NFkB inh	TWEAK-Fn14 inh
COc1ccccc1CNC(=O)c1oc2ccccc2c1C	50.9*	-15.2	2.9	x	0.0	-3.5
c1ccc(CNc2ncnc3scc(-c4cccs4)c23)nc1	42.8	29.9	40.5	-3.7	u	49.0
Cn1cccc1/C=N/NC(=O)c1sc2ccccc2c1Cl	x	x	x	x	-1.6	50.9*
O=C(Nc1ccc(C(F)(F)F)cc1)Nc1ccc2c(c1)[C@H]1C[C@H](CC(=O)N3CCc4ccccc4C3)O[C@@H](CO)[C@H]1O2	x	13.5	43.2	-2.4	x	x
Cc1ccc([C@@H]2CC=C(C(=O)O)[C@H](c3ccc(Br)cc3)N2S(=O)(=O)c2ccc(C)cc2)cc1	28.9	6.2	10.4	-7.2	1.9	18.3
Cc1ccc(C2C3=C(CC(C)(C)CC3=O)N=C3c4ccccc4C(=O)C32)cc1 (stereo not drawn)	27.9	-19.7	33.0	x	5.6	57.7*
O=C(N/N=C/c1ccc2c(c1)OCO2)c1cccs1	-32.0	-52.4	-200.1	-115.8	-25.0	-8.9
O=C(c1ccccc1)c1ccc(OCCCCN2CCCCC2)cc1	-14.4	6.8	x	x	2.5	69.8*
COc1ccc(CCNC(=O)c2ccc(Cl)c(S(=O)(=O)N3CCCCCC3)c2)cc1	43.9	15.7	22.5	22.0	13.3	60.1*
Cc1ccc(NC(=O)CSC2=C(C#N)C(c3ccco3)C3=C(CCCC3=O)N2)cc1 (stereo not drawn)	1.2	x	9.9	x	-12.2	-3.4
C[C@H](CO)N1C[C@H](C)[C@H](CN(C)S(=O)(=O)c2cccs2)Oc2ccc(NS(=O)(=O)c3ccc(F)cc3)cc2CC1=O	x	-12.0	-12.2	-6.9	x	x
O=C(C[C@@H]1C[C@H]2c3cc(NC(=O)NC4CCCC4)ccc3O[C@H]2[C@@H](CO)O1)NCc1ccc2c(c1)OCO2	x	4.6	-12.8	-7.5	x	x
O=C(Cc1ccccc1)N1CC(=O)N2[C@H](C1)[C@H](c1ccc(C#CCc3ccccc3)cc1)[C@@H]2CO	x	3.5	x	10.5	x	x
Cc1ccc(C#N)c(SCc2nnc(-c3ccc(Cl)cc3)o2)n1	87.0*	65.6*	-1.7	x	15.1	97.6*
CC(C)Oc1cccc(C(=O)NC(=S)Nc2ccccc2)c1	66.5*	-43.9	-93.7	x	-42.5	59.4*
O=C(c1cc(Cl)ccc1[N+](=O)[O-])n1cnc2ccccc21	15.5	-17.8	6.7	58.5*	2.4	4.5
Nc1ncn([C@H]2C[C@H](O)[C@@H](CO)O2)c(=O)n1	-13.0	0.1	107.1*	20.3	-13.9	-44.7
CCCN1[C@@H]2c3ccc(-c4cccnc4)c(=O)n3C[C@@H]2[C@@H](CO)[C@@H]1C(=O)OC	x	0.0	x	-1.3	x	x
Cc1c(C(=O)N2CCN(c3ccccc3)CC2)sc2ncnc(N3CCN(c4ccccn4)CC3)c12	32.6	29.6	-0.1	-2.0	14.2	44.8
Cc1ccccc1Nc1nc(N)c2ccccc2n1	-33.7	2.8	-76.4	-20.3	4.0	53.5*
C[C@H](O)C#Cc1ccc([C@@H]2[C@@H](CO)N3CCCCN(CC4CCOCC4)C[C@@H]23)cc1	x	4.2	-24.6	7.5	x	x
COc1cc(C(=O)Nc2nc(-c3ccc(F)cc3)cs2)ccc1OCC(=O)N1CCOCC1	33.2	22.8	13.6	-11.8	23.0	29.6
COCCSc1nnc(NS(=O)(=O)c2ccccc2)s1	-1.1	11.5	13.6	1.7	-9.1	12.1
Cc1oc2c(Cl)c(Cl)c(O)c(CN(C)C)c2c1C(=O)c1ccc(Cl)cc1	48.4	24.4	-42.7	3.5	17.6	75.1*
O=C(Nc1ccc2c(c1)OCO2)Nc1ccc2c(c1)OCO2	-41.2	-39.1	-192.5	-67.2	-21.3	-30.4
O=C(c1ccccc1)C(CCC(CN1CCOCC1)C(=O)c1ccccc1)CN1CCOCC1 (stereo not drawn)	50.8*	x	x	x	50.1*	85.0*
CCCN1C[C@H](C)[C@@H](OC)CN(C)C(=O)c2cc(NC(=O)CC)ccc2OC[C@H]1C	x	5.5	x	-9.1	x	x
Cc1ccc2c(c1)C1(OCCCO1)C(=O)N2CC(=O)NN	-9.8	-3.0	6.3	-4.6	x	94.2*
COc1cccc(CNC(=O)COC(=O)c2cc([N+](=O)[O-])ccc2N2CCCC2)c1	-8.7	6.5	-1.9	-1.5	71.3*	-12.3
